# From PubChem
# Pf growth 96h: inhibits malaria parasite growth, 96 h; P. falciparum luciferase reporter growth, 96 h; Potency, µM (highest dose often 28.7 µM), for inactives: at the top dose activity change, negative = inhibition, usual class: inhibitors; hit rate 6.9% among 320,000; AID 504834; also: potency is read from the fitted curve at half-maximal effect; % is scaled to controls: 0 for no effect and ±100 for the full control effect
#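 Readout is luminescence from an integrated firefly luciferase in P. falciparum. Red cells, 2% hematocrit and 0.05% parasitemia final, were cultured with compound through two parasite generations (96 hours) at 37 C, 5% CO2.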
# HCV inh: blocks hepatitis C virus | Huh7.5.1 HCVcc-Cre infection, luciferase reporter, 44 h | Potency, µM (series often up to 41.8 µM), inactives show at the top dose activity change, negative = inhibition, usual class: inhibitors | hit rate 3.4% among 340,000 | AID 651820; also: potency is read from the fitted curve at half-maximal effect; % is scaled to controls: 0 for no effect and ±100 for the full control effect
#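 Infectious HCVcc-Cre (~0.5 moi) was added to cells just after compound, with cells seeded 4 h earlier at 1,000 per well. Luciferase activity after 44 h culture reported infection; substrate was incubated 15 min at room temperature before reading.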
# Pf growth 48h: inhibits P. falciparum growth in the first generation, 48 h; P. falciparum luciferase growth in erythrocytes, 48 h; Potency, µM (top dose mostly 28.7 µM), for the others: at the top dose activity change, negative = inhibition, hits mostly inhibitors; hit rate 5.9% among 310,000; also: potency is read from the fitted curve at half-maximal effect; % is scaled to controls: 0 for no effect and ±100 for the full control effect
#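 Luminescence readout; reporter = integrated firefly luciferase in P. falciparum. RBC culture at 2% hematocrit, 0.1% parasitemia final, 37 C/5% CO2; decreased signal taken as growth inhibition.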
# NS1 inh: influenza NS1 inhibition | hit rate 0.4% among 270,000 | AID 2326 | Potency, µM (series often up to 46.1 µM), for the others: at the highest dose activity, positive = more growth; calls by dose curve; also: potency is read from the fitted curve at half-maximal effect; actives are rising curves; nearly all actives have a fitted effect of over 50% in size
#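 OD600 was taken as the measure of yeast growth restored by compound in an NS1-expressing S. cerevisiae strain. Cells had been washed out of glucose medium and diluted 1:100 into galactose -URA medium, pH 6.0.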
# Vaccinia mCherry: inhibitors of vaccinia virus infection (mCherry reporter signal). Vaccinia virus mCherry reporter infection, fluorescence. Potency, µM (series often up to 36.5 µM), without a hit: at the highest dose activity change, negative = inhibition, usual class: inhibitors. hit rate 0.63% among 310,000; calls by dose curve; tested in A549 cells; also: potency is read from the fitted curve at half-maximal effect; % is scaled to controls: 0 for no effect and ±100 for the full control effect; nearly all actives have a fitted effect of over 35% in size
# VACV Venus inh: vaccinia inhibition (Venus reporter) | Vaccinia virus Venus reporter expression, fluorescence | Potency, µM (titrated, usually from 36.5 µM), for inactives: at the highest dose activity change, negative = inhibition, actives largely listed as inhibitors | hit rate 0.46% among 330,000 | AID 720580; calls by dose curve; tested in A549 cells; also: potency is read from the fitted curve at half-maximal effect; % is scaled to controls: 0 for no effect and ±100 for the full control effect; nearly all actives have a fitted effect of over 30% in size
# NS1 inh valid: influenza NS1 function inhibition validation; shares compounds with NS1 inh; influenza NS1 function cell assay, 15-point titration; activity change, negative = inhibition, % at 32.9 µM; 1,400 tested, under 10 active; calls by dose curve; also: 0% is about no effect
# Flu PR8 replic: reduces influenza A/PR/8/34 replication in MDCK cells; shares compounds with NS1 inh; MDCK infected influenza A/PR/8/34, virus titer TCID50; active compounds read low; virus titer (log TCID50), log10 TCID50 at 5 µM; hit rate 30% among 95; call rule not given here
# * marks the source's active call; other numbers are inactive results; i = inactive; u = inconclusive; x = not tested or not shown. Sampled rows, rich in hits. Any-hit rate of the full collection: about 11%. Unless noted, calls follow the shape of the dose curve; as a rule, active = well fitted inhibition curve with a large enough effect; inconclusive = small, poorly fitted or top-dose-only effect, or another doubt; inactive = no such curve, though single readings can be large or run the other way.
SMILES,Pf growth 96h,HCV inh,Pf growth 48h,NS1 inh,Vaccinia mCherry,VACV Venus inh,NS1 inh valid,others
O=C(CSc1nccc(-c2cccs2)n1)Nc1cccc(Cl)c1,u,u,15%,-6%,u,-2%,x,
Cc1ccc(C(=O)OC/C(O)=C(\C#N)c2nc3ccccc3[nH]2)cc1S(=O)(=O)N1CCOCC1,u,-2%,8%,10µM*,-4%,-23%,18,
COC(=O)C1=C(C)N(Cc2ccccc2)C(=NCc2ccc(OC)cc2)N[C@H]1c1cccc(F)c1,u,-27%,u,-6%,u,u,x,
COc1ccc(N2C(=O)N3[C@H](c4cccc(C)c4)[C@@H]4C(=O)N(Cc5ccccc5)C(=O)[C@@H]4[C@]3(Cc3ccccc3)C2=O)cc1,4.7µM*,3%,u,14µM*,i,4%,-11,Flu PR8 replic=7.5*
O=C(CN1CCc2ccccc2C1)NCc1ccco1,x,12%,-20%,u,x,x,4,
O=C(N/N=C\c1c(O)ccc2ccccc12)c1ccc(Cn2cccn2)o1,u,u,u,u,4.5µM*,u,-5,
Cc1nnc(SCC(=O)Nc2nc3c(s2)CC(C)CC3)s1 (stereo unspecified),-12%,u,18%,u,x,u,15,
O=C(O)CC(c1cccc2ccccc12)N1Cc2ccccc2C1=O (stereo unspecified),u,15%,u,u,0%,0%,15,
COc1ccc(/C=C(\NC(=O)c2ccccc2)C(=O)N2CCCCC2)cc1OC,15%,u,4%,-62%,x,x,x,
Cn1ncc(Cl)c1C(=O)N/N=C/c1cccc(OC2CSC2)c1,-10%,-3%,1%,8%,2%,-10%,x,
O=C(NCC(=O)N1CCCCC1)c1sc2ccccc2c1Cl,17%,2%,-10%,x,x,x,x,
Cc1nnc(NC2(C(F)(F)F)C(=O)Nc3c2c(=O)n(C)c(=O)n3C)s1 (stereo unspecified),u,-29%,13%,u,x,-2%,9,
O=C(Cc1c(F)cccc1Cl)OCN1C(=O)c2ccccc2C1=O,80%,17%,2%,2.2µM*,-15%,-4%,-6,
O=C(NC1CCCCC1)C1CCN(C(=O)c2ccc(-c3ccccc3)cc2)CC1,6%,1%,-15%,-3%,-2%,-7%,x,
COC(=O)c1ccc(C2C(C(=O)Nc3ccc(C)cc3C)=C(C)Nc3ncnn32)cc1 (stereo unspecified),24%,-26%,x,22µM*,-14%,-25%,1,
CCCCCCc1nc2ccccc2c(=O)n1NC(=O)c1c(O)c2c(n(CC(C)C)c1=O)CCCC2,u,19%,9%,0.4µM*,i,-4%,-15,
CCNC(=S)NNC(=O)Cn1nc(C)cc1C,69%,5%,3%,9%,x,x,x,
COc1ccc(CNC(=O)C2CCN(S(=O)(=O)N3CCCC3)CC2)c(OC)c1,24%,13%,-9%,u,x,x,-23,
Cn1c(SCC(=O)c2ccccc2)nnc1-c1cccs1,1%,-1%,-1%,u,x,x,-25,
O=S(=O)(/N=C(/Nc1cccc2ccccc12)c1ccccc1)c1ccccc1,155%,3%,u,16%,u,2%,x,
COC(=O)c1ccc(CNCC(O)COc2ccc(-c3ccccc3)cc2)cc1 (stereo unspecified),11%,-8%,u,-6%,-12%,2%,x,
NC(=O)c1ccc(-n2nnnc2SCC(=O)Nc2ccccc2)cc1,u,5%,-1%,14%,x,x,x,
O=C(/C=C/c1ccc(Br)cc1)c1ccc(NC2=NCCCS2)cc1,u,u,u,u,x,x,u,
O=S(=O)(Nc1cccc(-c2cn3cccnc3n2)c1)c1ccc(-c2ccccc2)cc1,82%,4.5µM*,20%,11µM*,x,-13%,24,
O=C(O)COc1ccccc1/C=N/NC(=O)CSc1nnc(SCc2cccc3ccccc23)s1,-29%,6%,0%,3.5µM*,-21%,-4%,-29,Flu PR8 replic=7.5*
SMILES,Pf growth 96h,HCV inh,Pf growth 48h,NS1 inh,Vaccinia mCherry,VACV Venus inh,NS1 inh valid,others
O=c1c2c3c(sc2[nH]c(=S)n1Cc1ccco1)CCC3,46%,9%,53%,5%,8%,-2%,x,
Cc1ccc2cc(C3C(C#N)=C(N)Oc4c3ccc3cccnc43)c(=O)[nH]c2c1 (stereo unspecified),2.6µM*,11µM*,u,2.8µM*,-28%,-30%,8,
COc1ccc(N2CCN(C(=O)CCc3ccccc3)CC2)cc1,-7%,-15%,x,-7%,x,x,x,
CCOC(=O)C1CCN(C(=O)CS(=O)Cc2nc(-c3ccc(C)cc3)oc2C)CC1 (stereo unspecified),34%,-10%,x,11µM*,u,u,0,Flu PR8 replic=8
CCCCn1c(=O)cc(O)c2ccccc21,-17%,14%,-7%,10µM*,x,x,27,
O=c1cc(O)nc2n1CCCS2,64%,-1%,41%,7.9µM*,-3%,5%,1,
O=C1CN(C(=O)COC(=O)c2ccc(N3CCCCCC3)c([N+](=O)[O-])c2)c2ccccc2N1,6.6µM*,u,u,10µM*,-7%,-9%,21,
O=C(NCc1ccc2[nH]c3c(c2c1)CCCC3)c1ccc(S(=O)(=O)N2CCCC2)cc1,13µM*,u,0%,13µM*,-6%,7%,7,Flu PR8 replic=7*
O=C(N/N=C/c1cc2ccccc2[nH]1)c1ccccc1Cl,45%,-14%,3%,u,-18%,-11%,-11,
Cc1ccc(S(=O)(=O)CCC(=O)OCC(=O)N2CC(=O)Nc3ccccc32)cc1,-9%,12%,-19%,u,x,x,-5,
Cc1c(-c2ncn[nH]2)sc(C#N)c1-c1ccccc1,5%,-27%,7%,x,-20%,2%,x,
Cc1cc2cc(CN3C(=O)c4ccccc4C3=O)ccc2[nH]1,u,22%,-1%,u,x,x,21,
Cc1ccc(C)c2[nH]c(=O)c(C(c3nnnn3Cc3ccccc3)N3CCc4ccccc4C3)cc12 (stereo unspecified),x,u,10µM*,10µM*,x,x,12,
Cc1ccc(CCN2CC(C(=O)NC3CCCC3)CC2=O)cc1 (stereo unspecified),-2%,14%,26%,u,-7%,1%,-17,
CC(C)OC(=O)/C(=C\c1ccc2c(c1)c1ccccc1n2C)NC(=O)c1ccccc1,23%,u,4.1µM*,10µM*,x,u,7,
